Rows were chosen to be rich in hits. Some 1.2% of all compounds tested hit in one or more screens of this group.
RGS4-Gao reg: modulators of RGS4 binding to Galphao, primary screen, biochemical, multiplexed bead flow cytometry. Guanine nucleotide-binding protein G(o) subunit alpha (Homo sapiens), P09471. actives lie on both sides. binding response (% of control), % at 10 µM. 220,000 compounds, 0.33% hits. AID 1415, 2008; in the data active = binding response below about 49% or above about 150%; inactive = in between;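 note: fluorescent Galphao activated with aluminum fluoride binding bead-coupled RGS4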
RGS16-Gao: modulators of RGS16 binding to Galphao, primary screen, biochemical, human proteins, multiplexed bead flow cytometry; bead-based flow cytometry RGS16-Galphao binding, fluorescence; actives lie on both sides; binding response (% of control), % at 10 µM; 220,000 compounds, 0.38% hits; Regulator of G-protein signaling 16 (Homo sapiens) + Guanine nucleotide-binding protein …; AID 1441, 2008;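 note: Galphao activated by GDP with aluminum fluoride before binding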
Target sequence (O15492 whole entry, looked up): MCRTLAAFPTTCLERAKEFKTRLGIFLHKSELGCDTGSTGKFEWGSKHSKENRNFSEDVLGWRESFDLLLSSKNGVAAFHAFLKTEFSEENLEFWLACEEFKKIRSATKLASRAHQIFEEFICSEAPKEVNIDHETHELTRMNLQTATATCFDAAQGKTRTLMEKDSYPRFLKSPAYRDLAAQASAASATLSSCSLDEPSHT
Target sequence (P09471 whole entry, looked up): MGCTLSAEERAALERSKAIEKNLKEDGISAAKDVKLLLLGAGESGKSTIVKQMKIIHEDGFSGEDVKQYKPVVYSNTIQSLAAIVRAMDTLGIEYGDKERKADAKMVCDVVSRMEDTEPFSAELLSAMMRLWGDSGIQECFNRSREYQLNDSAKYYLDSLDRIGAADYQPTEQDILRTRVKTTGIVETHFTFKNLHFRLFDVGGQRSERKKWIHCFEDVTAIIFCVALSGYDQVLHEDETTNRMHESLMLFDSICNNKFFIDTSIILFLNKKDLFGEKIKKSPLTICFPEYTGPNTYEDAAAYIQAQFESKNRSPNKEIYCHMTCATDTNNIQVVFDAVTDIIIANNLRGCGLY
Avidin bead fluor: green autofluorescence of compounds with avidin beads – biophysical, 488/530 nm, flow cytometry, artefact control, profiling panel | compound fluorescence 488/530 nm; stronger effect = higher value | fluorescence (KMESF) at 10 µM | 220,000 compounds, 0.38% hits | AID 1775, 2009; in the data active = fluorescence above about 47
RGS8-Gao: RGS8-Galphao binding modulators, primary screen, biochemical, multiplexed bead flow cytometry. response (percent of control binding), % at 10 µM. actives lie on both sides. Guanine nucleotide-binding protein G(o) subunit alpha (Homo sapiens), P09471. AID 1423, 2008. 220,000 compounds, 0.34% hits; in the data active = response below about 60% or above about 140%; inactive = in between;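 note: Galphao activated as the GDP aluminium fluoride complex binding bead-coupled RGS8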
RGS7-Gao: RGS7-Galphao binding modulators, primary screen, biochemical, multiplexed bead flow cytometry; 220,000 compounds, 0.35% hits; Guanine nucleotide-binding protein G(o) subunit alpha (Homo sapiens), P09471; binding response (% of control), % at 10 µM; actives lie on both sides; in the data active = binding response below about 49% or above about 150%; inconclusive = no clear call, values can overlap the other calls; inactive = in between;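 note: fluorescent Galphao held in activated GDP-AlF4 state binding bead-coupled RGS7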
GSH fluor: compound fluorescence on glutathione beads, profiling panel, artefact control, biophysical, 488/530 nm, flow cytometry; 190,000 compounds, 0.25% hits; fluorescence (KMESF) at 10 µM; GSH beads flow cytometry, compound fluorescence 488/530 nm; stronger effect = higher value; in the data active = fluorescence above about 89;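 note: glutathione beads carrying GST-tagged Bcl family fusion proteins plus one bare bead set; values are compound well signal with DMSO vehicle wells as background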
RGS-Gao: modulators of RGS–Galpha-o binding, primary screen, biochemical, multiplexed beads, flow cytometry, RGS4/7/8/16/19. shares compounds with RGS16-Gao. multiplexed bead flow cytometry. RGS4–Galpha-o binding response, % at 10 µM. 1,600 compounds, 99% hits. AID 1504, 2009;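 note: fluorescently labeled Galpha-o bound to GDP with aluminium fluoride binding biotinylated RGS beads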
Avidin counter: disruption of biotin probe capture by avidin, counter-screen for RGS protein interaction modulators, biochemical, flow cytometry, bead-based; shares compounds with RGS16-Gao; streptavidin beads, fluorescein-biotin binding; inhibition, % at 10 µM; 1,700 tested, under 10 active;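 active = inhibition above 50%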;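 note: median green fluorescence of gated singlet beads compared with DMSO control wells; 0% = DMSO wells and 100% = complete loss of bead fluorescence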
RGS8-Gao single: RGS8-Galphao binding modulators, confirmation, biochemical, multiplexed bead flow cytometry, single concentration; shares compounds with RGS16-Gao; bead-based flow cytometry RGS8-Galphao binding, fluorescence; actives lie on both sides; binding response (% of control), % at 10 µM; 1,700 compounds, 3% hits; in the data active = binding response below about 72% or above about 130%; inactive = in between;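 note: Galphao activated as GDP AlF4 complex before binding bead RGS8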
RGS7-Gao confirm: RGS7-Galphao binding modulators, confirmation, biochemical, multiplexed bead flow cytometry, single concentration. shares compounds with RGS16-Gao. bead-based flow cytometry RGS7-Galphao binding; actives lie on both sides. response (percent of control binding), % at 10 µM. 1,700 compounds, 7.8% hits; in the data active = response below about 75% or above about 130%; inactive = in between;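 note: fluorescent Galphao activated with GDP and aluminum fluoride binding bead-coupled RGS7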
RGS16-Gao single: modulators of RGS16-Galphao protein binding, confirmation, biochemical, single concentration, multiplexed bead flow cytometry; shares compounds with RGS16-Gao; 1,700 compounds, 4% hits; response (% of control binding), % at 10 µM; bead-based flow cytometry; actives lie on both sides; in the data active = response below about 74% or above about 130%; inactive = in between;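 note: Galphao activated as the GDP aluminium fluoride complex binding bead-coupled RGS16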
RGS4-Gao confirm: modulators of RGS4-Galphao protein binding, confirmation, biochemical, single concentration, multiplexed bead flow cytometry. shares compounds with RGS16-Gao. actives lie on both sides. binding response (% of control), % at 10 µM. 1,700 compounds, 4% hits; in the data active = binding response below about 74% or above about 130%; inactive = in between
RGS19-Gao single: regulators of RGS19-Galphao binding, confirmation, biochemical, single point, multiplexed bead flow cytometry | shares compounds with RGS16-Gao | bead-based flow cytometry RGS19-Galphao binding; actives lie on both sides | response (percent of control binding), % at 10 µM | 1,700 compounds, 5% hits | AID 1841, 2009; in the data active = response below about 50% or above about 160%; inactive = in between;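 note: 100% = no compound control and 0% = blank background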
* hit, by the source's call; i = inactive; ? = inconclusive; · = not tested or not shown; [ ] = another dose, or the depositor's remark. Unless noted, the rule behind the calls is not given here.

SMILES	RGS4-Gao reg	RGS16-Gao	Avidin bead fluor	RGS8-Gao	RGS7-Gao	GSH fluor	Avidin counter	RGS8-Gao single	RGS7-Gao confirm	RGS16-Gao single	RGS4-Gao confirm	RGS19-Gao single	others
CN(C)CCNc1oc(-c2cccc(Cl)c2)nc1C#N	0.2*	5.0*	5	31*	12*	11	-1	98	98	99	99	105
Cc1cc(C)cc(N(CC(=O)NCCSCc2ccccc2)S(C)(=O)=O)c1	119	108	77*	104	180*[activator]	10	0	100	47*	82	60*	48*	RGS-Gao=119*
CCC(=O)O/N=C(\N)c1ccc(Oc2cc(C)c(Cl)c(C)c2)c([N+](=O)[O-])c1	86	90	9	99	?	·	·	·	·	·	·	·
CCC(=O)N(Cc1cc(=O)[nH]c2ccccc12)c1ccc(C)cc1	96	95	8	95	?	·	·	·	·	·	·	·
Cc1ccc(S(=O)(=O)C(F)(F)F)cc1NC(=O)c1cccnc1	108	181*[activator]	30	122	108	21	-2	101	100	100	103	98	RGS-Gao=108*
CSc1ccc(S(=O)(=O)N(CC(=O)NN=C2CCN(C)CC2)c2ccc(C)cc2)cc1	112	101	63*	99	174*[activator]	11	1	102	125*[activator]	113	112	195*[activator]	RGS-Gao=112*
CCOc1ccccc1-n1nnnc1SC(C)C(=O)OC (stereo not drawn)	105	101	9	103	?	12	·	·	·	·	·	·
C=CCn1c(=O)c(C#N)cc2c(=O)n3ccccc3nc21	83	76	7	97	83	35	·	·	·	·	·	·
COc1ccc(NC2(c3ccccc3)OC(=O)c3ccccc32)cc1 (stereo not drawn)	·	·	·	·	·	14	0	105	104	105	104	111
COc1ccc(CNC(=O)CCSCc2cccc(Cl)c2)cc1	157*[activator]	188	92*	106	177*[activator]	16	-3	98	94	98	97	97
Cc1cccc2c1c1ccc3c(c1n2C)C(=O)C=CC3=O	95	63	4	71	?	·	·	·	·	·	·	·

Screening results as filed in PubChem.
